Activity calls are given as the source filed them. The calls were made as follows: active = hit-call score of the fitted dose curve at least 0.9, where 1 is the maximum; inactive = score below 0.9.
Read-out: flavin-containing dimethylaniline monooxygenases 3 (FMO3), FMO3 (gene 2328)
Assay: LTEA_HepaRG_FMO3: Life Technologies and Expression Analysis (LTEA) Assay for flavin-containing dimethylaniline monooxygenases 3 (FMO3) using HepaRG (AID 2283453);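 as to AC50: differentiated human HepaRG liver cells in serum-free induction medium; FMO3 transcript by TaqMan qRT-PCR normalized to ACTB GAPDH and POLR2A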
Details: mRNA level, 48 h; actives raise or lower the signal
How it was run: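 HepaRG, 48 h exposure, 8-pt half-log series from 100 uM, 0.5% DMSO vehicle, duplicates; FMO3 transcript by Fluidigm TaqMan qRT-PCR, housekeeping-normalized; gain/loss fit vs DMSO.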

Row | Structure (SMILES) | AC50 | outcome
1 | CCN(CC)CCOc1ccc(C(=C(Cl)c2ccccc2)c2ccccc2)cc1 | 22 µM (active) | 
2 | CCC(C)N(C)C(=O)c1cc2ccccc2c(-c2ccccc2Cl)n1 (centres undefined) |  | inactive
3 | O=C(O)c1[nH]n(-c2ccc(S(=O)(=O)O)cc2)c(=O)c1N=Nc1ccc(S(=O)(=O)O)cc1 |  | inactive
4 | CO[C@@H]1COCC[C@@H]1N[C@@H]1CC[C@@](C(=O)N2CCc3ncc(C(F)(F)F)cc3C2)(C(C)C)C1 |  | inactive
5 | CC(=O)OC1CC(C)OC(C)O1 (centres undefined) |  | inactive
6 | CCCCCCC(CCCCCCCCCCC(=O)OCC(COC(C)=O)OC(C)=O)OC(C)=O (centres undefined) |  | inactive
7 | O=C(O)CN(CC(=O)O)CC(=O)O |  | inactive
8 | Cc1ccc(-c2cc(C(F)(F)F)nn2-c2ccc(S(N)(=O)=O)cc2)cc1 | 76.8 µM (active) | 
9 | N[C@@H](Cc1c[nH]c2ccccc12)C(=O)O |  | inactive
10 | CCCCOC(=O)CCCCC(=O)OCCCC |  | inactive
11 | C#CC(O)C(CC)CCCC (centres undefined) |  | inactive
12 | CCCCCCCCCC[N+](C)(C)[O-] |  | inactive
13 | O=C1c2c(O)cccc2Cc2cccc(O)c21 |  | inactive
14 | CCCCCCCC(=O)OC | 12.1 µM (active) | 
15 | NC(=Nc1ccccc1)Nc1ccccc1 |  | inactive
16 | O=C(N[C@@H](c1ccccc1)[C@@H]1CCCCN1)c1cccc(C(F)(F)F)c1Cl | 53.7 µM (active) | 
17 | COc1ccc(C(=O)Nc2nc3ccccc3c(NCc3ccccc3)c2C#N)cc1 | 16.2 µM (active) | 
18 | O=C(O)CC(O)(CC(=O)O)C(=O)O |  | inactive
19 | S=c1[nH]c2ccccc2s1 |  | inactive
20 | O=C1NC(=O)C(c2ccccc2)(c2ccccc2)N1 |  | inactive
21 | O=C(Oc1ccccc1)c1cccc(C(=O)Oc2ccccc2)c1 |  | inactive
22 | CC1=C(C)S(=O)(=O)CCS1(=O)=O | 90.9 µM (active) | 
23 | CC(C)OC(=O)C(C)(C)Oc1ccc(C(=O)c2ccc(Cl)cc2)cc1 |  | inactive
24 | CC(COCC(C)OC(=O)c1ccccc1)OC(=O)c1ccccc1 (centres undefined) |  | inactive
25 | CCCCc1nc2cccnc2n1Cc1ccc(-c2ccccc2-c2nnn[nH]2)cc1 |  | inactive
26 | CC(=O)O[C@]1(C(C)=O)CC[C@H]2[C@@H]3C=C(Cl)C4=CC(=O)[C@@H]5C[C@@H]5[C@]4(C)[C@H]3CC[C@@]21C | 36.1 µM (active) | 
27 | Oc1ccccc1O |  | inactive
28 | O=C1OC(c2ccc(O)cc2)(c2ccc(O)cc2)c2ccccc21 | 93.8 µM (active) | 
29 | C=CCc1ccc(OC)c(OC)c1 |  | inactive

Source: PubChem BioAssay (EPA / NIEHS)
